# Target: SLC34A1
# Test: pooled miR-30 sensor sort-seq; sequence = guide strand
# Details: shRNA
# Also: reference of the scale not given here.
row,Sequence,sensor-assay potency score (higher = more potent)
1,TAGTCATGTGTACACGTGCAGA,-1.32
2,TCCGTATTGATGACCTTCTGGA,-0.714
3,TTGACTAGGAGGATGAGGCAGG,0.548
4,TAGAGGACGGCAAACCAGCGGT,-0.623
5,TTGGAACCCAGTGTGAGCGGGT,0.313
6,TTGAGCATCTTGACTAGGAGGA,0.961
7,TTGATGAGCACCACGAAGGCCA,-0.0356
8,TTAAAGCAGTCATGCACCGTGG,-0.651

# Target: SLC35D2
# Test: as above
# Details: shRNA
row,Sequence,sensor-assay potency score (higher = more potent)
1,TTGTGCTTGATAATCCACTTAT,-0.388
2,TTAGCTTGGACACATATAGTAT,-0.569
3,TAAACTGAAACAACTGGCCCTT,0.105
4,TTACTTGTGCTTGATAATCCAC,-0.229
5,TAGACTAAAGACATGTCTGTTT,-0.123
6,TAGCTGCACAGAACCGTGGAGT,-0.729
7,TATAGTATCATTATGGTGGCTG,0.443
8,TTTCTTATCAAAATCAGGGAAG,-0.741
9,TAGGATAAACACAACATTCTTC,0.0517
10,TACATTTCTTGAGACTGCCATT,-1.38
11,TTAACTAATTTTATTAGACTAA,-1.13
12,TAATAGCTGCACAGAACCGTGG,-0.868

# — the OligoGym collection
